Among all 190,000 compounds or so, about 3,100 (1.6%) were called active. Rule as the data show it: active = fold change above about 3.3; inconclusive = no clear call, values can overlap the other calls; inactive = below that. The full list was thinned out, with actives kept by preference.

This assay is described as follows: NF-kB upregulation, human neuronal cells – cell-based, HTS, primary screen (AID 1239). The note with it: NF-kB reporter expression, at 12.5 µM, active compounds read high.
Turning to `O=C(/C=C/c1ccccc1)c1ccoc1`, the fold change was 0.94 (inactive). On to `O=C(OCc1ccc([N+](=O)[O-])cc1)c1ccccn1`, for which the fold change was 1.29 (inactive).

In the case of `Cc1cc(NS(=O)(=O)c2ccc(NC(=O)c3cccc(OC(F)F)c3)cc2)nc(C)n1`, the fold change was 1.45 (inactive). The result for `O=C(O)Cc1sc(-c2ccccc2)nc1-c1cccs1` reads 1.28 (inactive). The result for `OCCC1CN(Cc2ccc3nsnc3c2)CCN1C1CCCCC1` (stereo unspecified) reads 0.99 (inactive). As to `Cc1cc(NC(=O)CSc2nc3ccccc3n2CC(C)C)no1`, the fold change was 1.74 (inactive). Then `O=C(NCCC1=CCCCC1)C1CCN(Cc2cnn(-c3ccccc3)c2-n2cccc2)CC1`, with 0.8 (inactive). The result for `COc1cccc(OCCCN2CCCCCC2)c1` reads 1.08 (inactive); that for `CCn1c(/C=C/c2ccc([N+](=O)[O-])o2)nc2ccccc2c1=O`, 4.02 (active); that for `CCOc1ccc2nc(NCCNS(=O)(=O)c3ccccc3)c(C#N)cc2c1`, 1.4 (inactive). The result for `COc1ccc(C2=NOC(COC(=O)c3ccc4ccccc4n3)C2)cc1` (stereo unspecified) reads 1.25 (inactive); that for `CC(C)(C)N(CC#CCC(O)(c1ccccc1)C1CCCC1)CCO` (stereo unspecified), 1.15 (inactive).

Regarding `COc1cccc(OC)c1C(=O)Nc1ccc(N2CCCCC2)cc1`, the fold change is 0.92 (inactive). The result for `NC(=O)C1CCN(Cc2nc3c(Br)cc(Br)cc3c(=O)[nH]2)CC1` reads 1.47 (inactive); that for `O=c1c2c(nc3n1CCCCC3)sc1c(O)cccc12`, 4.86 (active); that for `CC1Cc2ccccc2N1S(=O)(=O)c1c(N)n(C)c(=O)n(C)c1=O` (stereo unspecified), 1.07 (inactive). The result for `CC1(C)CC(=O)CC2(C1)NCC(c1ccccc1Cl)c1c2[nH]c2ccccc12` (stereo unspecified) reads 0.75 (inactive).

`CCn1c(=S)[nH]c2sc3c(c2c1=O)CCCCC3`: the fold change is 1.2 (inactive). The result for `S=c1[nH]ccn1-c1ccc(Cl)cc1` reads 1.14 (inactive). Then `Cn1cc([N+](=O)[O-])c(C(=O)Nc2cnn(Cc3ccc(F)cc3)c2)n1`, with 0.64 (inactive). The result for `Cc1ccc(C(=O)OCc2nc(N)nc(Nc3ccccc3C)n2)cc1` reads 0.92 (inactive). On to `Clc1ccc2nc(CSc3ccccc3)cn2c1`, for which the fold change was 3.83 (active). The result for `COc1cccc(C(=O)Nc2ccc(N3CCCC3)cc2)c1` reads 3.3 (active). Then `CCOc1cnc(C(=O)NNC(=O)c2ccccc2Br)o1`, with 1.13 (inactive); and `COc1ccc(CNC(=O)COC(=O)/C=C/c2ccc(S(=O)(=O)N3CCOCC3)cc2)cc1`, with 1 (inactive); and `CN1CCCC(OC(=O)COc2ccc(Br)cc2)C1` (stereo unspecified), with 1.11 (inactive). Then `O=[N+]([O-])c1ccc(N2CCN(c3ccc(O)cc3)CC2)c(Cl)c1`, with 4.06 (active). On to `CN(c1nc2ccccc2n2c(-c3ccco3)nnc12)S(=O)(=O)c1ccccc1`, for which the fold change was 0.98 (inactive). With `CCN1CCN(Cc2nc3c(c(=O)n(C)c(=O)n3C)n2CC(=O)c2ccccc2)CC1`, the fold change was 2.25 (inactive). Then `O=C(CSc1nnc2ccccn12)c1ccccc1`, with 1.88 (inactive). Then `Cc1ccnc(NC(=O)c2ccc(Cl)c([N+](=O)[O-])c2)c1`, with 2.09 (inactive). `COC(=O)C(=Nc1ccccc1)/C(C(=O)C(=O)N(C)c1ccccc1)=C(\O)c1ccc(Cl)cc1`: the fold change was 0.95 (inactive).

For `Cc1cc(Cl)ccc1OCCCC(=O)NCc1ccccn1`, the fold change is 1.09 (inactive). Then `O=C(Nc1ccc2nc3n(c(=O)c2c1)CCCCC3)c1ccccc1Cl`, with 1.29 (inactive); and `CN(CCc1ccccn1)C(=O)CCC1CCCN(Cc2ccccc2OC(F)F)C1` (stereo unspecified), with 1.15 (inactive). As for `Cc1ccc(NC(=S)Nc2ncccc2C)c(C)c1`, the fold change was 3.74 (active). Then `O=C(O)CSCC(=O)Nc1ccc(C(F)(F)F)cc1`, with 1.18 (inactive); and `CCc1cccc(NC(=O)CCNS(=O)(=O)c2cccc3nonc23)c1`, with 1.16 (inactive). The result for `COc1ccc(-c2csc(NC(=O)COC(=O)c3ccc(Br)o3)n2)cc1` reads 1.92 (inactive); that for `Cc1ccccc1C(=O)Nc1ccc(N2CCCCCC2)cc1`, 3.92 (active); that for `CC(C)C1Nc2c(C(=O)O)cccc2C(Nc2ccccc2C(=O)O)C1(C)C` (stereo unspecified), 1.41 (inactive). Then `O=C(Nc1ccc(Cl)cn1)c1ccc2c(c1)OCCO2`, with 5.18 (active); and `CC1(C)C2CC=C(/C=N/NC(=O)C3CC3)C1C2` (stereo unspecified), with 1.13 (inactive).

With `CC(=O)c1sc(NC(=O)c2cccc3ccccc23)nc1C`, the fold change is 0.7 (inactive). The result for `CCN=c1sc(C(=O)Nc2ccccc2)c(C)n1CC` reads 1.3 (inactive); that for `COc1ccc(NC(=O)c2ccc(OC)cc2)cc1`, 4.29 (active); that for `Cc1ccc(-c2cn3cc(C)ccc3n2)cc1`, 0.56 (inactive). The result for `C/C(CC(=O)Nc1cccc(C(F)(F)F)c1)=N\NC(=O)C(=O)NCC(C)C` reads 1.26 (inactive). Then `CC1(C)CC(=O)C(C2c3ccccc3S(=O)(=O)c3ccccc32)C(=O)C1`, with 1.19 (inactive); and `COc1ccc(N2C(=O)/C(=C\c3ccco3)N=C2SCC(N)=O)cc1Cl`, with 1.3 (inactive); and `COc1cccc(C(=O)Nc2cc3c(cc2Br)OCCCO3)c1`, with 3.38 (active). Consider `CCC(C)(NC(=O)c1ccccn1)C(=O)NC1CCCCC1` (stereo unspecified), for which the fold change is 1.15 (inactive). The result for `CCCC(O)(CCC)C(=O)NN(C(=O)CCl)c1cccc(C)c1` reads 0.5 (inactive); that for `CC(C)CC(=O)NC(=S)NCc1ccccc1`, 1.01 (inactive); that for `CCOc1cc(C(=O)N2CCc3cc(OC)c(OC)cc3C2)ccc1OC(F)F`, 4.22 (active). Then `COc1ccc(CNc2c(CO)cnc3c2cnn3C)cc1`, with 1.06 (inactive).

`CCc1ccc(NC2Nc3cc(C)nn3S2)cc1` (stereo unspecified): the fold change is 4.6 (active).

For `CC(C)C(=O)Nc1cccc(NC(=O)c2ccc([N+](=O)[O-])cc2Cl)c1`, the fold change is 1.13 (inactive). The result for `O=C(Nc1ccc(-c2nnc(-c3ccccc3)o2)cc1)C1CCCO1` (stereo unspecified) reads 4.06 (active); that for `COc1cc(NC(=O)c2cccs2)ccc1NC(=O)c1ccccc1Cl`, 0.87 (inactive). With `Cc1csc(SCC(=O)Nc2sccc2C#N)n1`, the fold change was 5.12 (active). The result for `CCOC(=O)C1(Cc2ccccc2C(F)(F)F)CCN(C(=O)c2cc(C)n(C)n2)CC1` reads 1.81 (inactive). On to `Cc1ccc(-c2csc(NC(=O)c3cccs3)n2)cc1`, for which the fold change was 1.97 (inactive). The result for `O=C(CSc1ccccc1)Nc1ccc(NC(=O)c2ccco2)cc1` reads 1.45 (inactive); that for `O=C(NC(=S)Nc1cccc(-c2ccc(CO)o2)c1)c1cccs1`, 10.1 (active); that for `COc1ccc(C(=O)CSc2nnnn2C)c(OC)c1`, 1 (inactive).

The values are drawn from PubChem BioAssay AID1239 (SRMLSC, 2008).
